aSyn 5UTR act: Activators via SNCA 5'UTR binding, MLPCN; alpha-synuclein 5'UTR reporter, activators screen; AID 1814, 2009; 300,000 compounds, 7.1% hits; activity score, % (tested at 7.5 µM), hits read low; in the data active = activity score below about -60%
Each line names hits and unclear results; the compound was inactive in the other large screens. Not all results are given here.

c1ccc2cc(Sc3ncnc4c3oc3ccccc34)ccc2c1	aSyn 5UTR act -71
O=C(O)c1ccc(COc2ccc3ccccc3c2)o1	aSyn 5UTR act -157
CC(=Nc1ccc(Br)cc1)c1sc2ccccc2c1O	aSyn 5UTR act -125.0
COC(=O)C1C(=O)c2c([nH]c(C(=O)OC3CCCCC3)c2C)CC1C (stereo unspecified)	aSyn 5UTR act -178
Cc1csc(Nc2ccc(Cl)cc2)n1	aSyn 5UTR act -113
Cc1ccc(Nc2c(-c3ccco3)nc3ccccn23)cc1	aSyn 5UTR act -83
CC(=O)c1ccc(NC(=O)Oc2ccccc2)cc1	aSyn 5UTR act -62.5
N/C(=N\OC(=O)c1cccs1)c1cccc(Br)c1	aSyn 5UTR act -128
Cn1c(=O)[nH]c2cc3ccccc3cc21	none
Cc1cccc2[nH]c(-c3ccc(NC(=O)c4ccco4)cc3)nc12	aSyn 5UTR act -225
COc1ccc(-n2cc(-c3ccccc3)nc2SC)cc1	aSyn 5UTR act -121
CCSc1nnc2ccc(-c3ccc(OC)c(OC)c3)nn12	none
C(=N\Nc1nc2ccccc2[nH]1)/c1ccccc1	aSyn 5UTR act -175
Cc1cc2ccccc2n1CCNC(=O)c1ccccc1	aSyn 5UTR act -114.0
O=c1[nH]c2ccccc2nc1/C=C(\O)c1cccs1	aSyn 5UTR act -174
CCNC(=O)O/N=C(\C)c1sc(-c2ccc(Cl)cc2)nc1C	aSyn 5UTR act -77
CC(=O)Nc1cccc(-c2cn3ccccc3n2)c1	aSyn 5UTR act -78
C/C(=N\NC(=O)C1=NNC(=O)C1C)c1cccs1 (stereo unspecified)	aSyn 5UTR act -81
CCOC(=O)C1CCCN(C(=O)c2cc3cc4ccc(OC)cc4nc3o2)C1 (stereo unspecified)	aSyn 5UTR act -101
CCOc1ccc2nc(NC(=O)c3ccccn3)sc2c1	none
O=C(Nc1ccncc1)c1ccc2ccccc2c1	aSyn 5UTR act -135
O=C1NCCN/C1=C\C(=O)c1cccc(Br)c1	aSyn 5UTR act -62
CCOC(=O)c1c(C)[nH]c(C(=O)COC(=O)C2(C)CC2(Cl)Cl)c1C (stereo unspecified)	aSyn 5UTR act -170.9
CCNC(=S)N/N=C(\C)c1cccc([N+](=O)[O-])c1	aSyn 5UTR act -62.1
CCOC(=O)c1ccc(Nc2ncnc3ccccc23)cc1	aSyn 5UTR act -93
Clc1nc2ccccc2cc1-c1nnn(-c2ccccc2Br)n1	aSyn 5UTR act -128
C/C(CC(=O)Nc1cc(C)ccn1)=N\NC(=O)c1cccc(C)c1O	aSyn 5UTR act -63
Cc1ccc(NC(=O)c2cncc(Br)c2)nc1	aSyn 5UTR act -89
Cc1ccc2oc(-c3cccc(NC(=O)c4ccccn4)c3)nc2c1	aSyn 5UTR act -95.7
COC(=O)c1ccc(C(=O)OC)c(NC(=O)Nc2ccc3c(c2)OCO3)c1	aSyn 5UTR act -124
Cn1cnnc1SCC(=O)Nc1ccc2nc(SCc3ccccc3Cl)sc2c1	aSyn 5UTR act -101
O=c1c2c3c(sc2nc2sc(C4CC4)nn12)CCCC3	aSyn 5UTR act -130
Cc1cccc(N=c2oc3cc(O)ccc3cc2C(N)=O)c1	aSyn 5UTR act -77
N#Cc1ccc(NC(=O)Nc2ccc(Oc3ccc(NC(=O)Nc4ccc(C#N)cc4)cc3)cc2)cc1	none
CC(=O)c1ccc(OCc2cc(C(=O)N(C)Cc3ccccn3)no2)cc1	aSyn 5UTR act -64.9
Cc1ccc(C(=O)N=c2sccn2C)cc1S(=O)(=O)N1CCOCC1	aSyn 5UTR act -160
O=[N+]([O-])c1ccc(/C=N/N/C(=N/c2ccccn2)c2ccccn2)cc1	aSyn 5UTR act -125.2
CCc1ccc(C(=O)Nc2cc(C)ccc2F)s1	aSyn 5UTR act -143.0
CN(C)C(=O)c1ccc2c(c1[N+](=O)[O-])C(=O)c1ccccc1C2=O	aSyn 5UTR act -116
Cc1cc(Cl)c(O)c(-n2nc3ccccc3n2)c1	aSyn 5UTR act -142.9
Cc1ccc(Cn2ccc(=O)c(OCc3ccccc3)c2C)cc1	aSyn 5UTR act -110
Cc1ccc(-c2c(C)sc(=NC(=O)c3ccco3)n2C)cc1	aSyn 5UTR act -122.8
COc1ccc(/C=C2\N=C(SC)N(c3ccccc3OC)C2=O)cc1	aSyn 5UTR act -66
COc1ccc(-n2ncc3c(Nc4cccc(C)c4)ncnc32)cc1	aSyn 5UTR act -202
CN(C)/C=C/C(=O)c1ccc(Cl)c([N+](=O)[O-])c1	aSyn 5UTR act -73
CCCCCN=C(C)c1c(O)c2ccccc2oc1=O	aSyn 5UTR act -211.5
O=[N+]([O-])c1ccc(O)c(/C=N/Nc2ncnc3c2cnn3-c2ccccc2)c1	none
COc1ccccc1OCC(=O)N/N=C1\CCc2ccccc21	aSyn 5UTR act -143
Cn1ccnc1SCc1cn2ccccc2n1	aSyn 5UTR act -105.2
COCCCNC(=O)COc1ccc(Br)cc1Cl	aSyn 5UTR act -145.5
CC(C)(C)c1ccc(C(=O)Nc2ncn[nH]2)cc1	aSyn 5UTR act -134
Cc1ccccc1NC(=O)c1ccccc1O	aSyn 5UTR act -118
C=CC(=O)N=c1sc2ccccc2n1-c1ccccc1	none
Cc1cc(/C=C(\C#N)C(=O)Nc2ccccc2F)c(C)[nH]1	aSyn 5UTR act -129
Cc1cc(N2CCOCC2)nc2ccc(NC(=O)CCC(=O)N3CCN(c4ccc(F)cc4)CC3)cc12	aSyn 5UTR act -72
c1cncc(-c2nc3c(ccc4ccccc43)[nH]2)c1	aSyn 5UTR act -192.6
O=C(/C=C/c1cccs1)c1ccc(NC(=O)c2cccc(Br)c2)cc1	aSyn 5UTR act -84.5
C=CCn1c(SCC(C)=O)nc2scc(-c3ccc(C)o3)c2c1=O	aSyn 5UTR act -150.0
CCCNC(=O)CCn1nc(-c2ccc(Cl)cc2)c2ccccc2c1=O	none
O=C(Nc1ccc(Cl)cn1)c1cccc(F)c1	aSyn 5UTR act -204
Cc1ccc(C)n1-c1ccc(C(=O)Nc2ccccc2)cc1	aSyn 5UTR act -81.7
CCCNc1c(F)c(F)c2c(C)c3ccccc3nc2c1F	aSyn 5UTR act -80
COc1ccc(C2CC(c3ccccc3)=NN2C(=O)c2cccs2)cc1 (stereo unspecified)	aSyn 5UTR act -92
O=C(N/N=C1\CCCc2ccccc21)c1cccc(Br)c1	aSyn 5UTR act -92.7
CCc1ccc(Nc2nnc(SCC(=O)NCCN3C(=O)CSC3=O)s2)cc1	aSyn 5UTR act -65
COc1ccc(NC(=O)/C=C/c2ccco2)cn1	aSyn 5UTR act -237
Cc1ccc(Nc2nc(CSc3nnc(-c4ccccc4)n3C)cs2)cc1	aSyn 5UTR act -68
Cn1c2ccccc2c(=O)c2cc(C#Cc3ccsc3)ccc21	aSyn 5UTR act -187.3
C=CCc1cccc(C=Nc2cc(Br)ccc2O)c1O	aSyn 5UTR act -110
CCCC(=O)NC(c1ccc2c(c1)OCO2)c1cc(Cl)c2cccnc2c1O (stereo unspecified)	none
c1ccc(CN2CCC(Nc3nc(-c4cccnc4)nc4ccccc34)CC2)cc1	aSyn 5UTR act -83
O=C(Nc1ccc2c(c1)OCO2)c1ccc(Cl)s1	aSyn 5UTR act -194
Cc1c(OCC(=O)C(C)(C)C)ccc2c3c(c(=O)oc12)CCCC3	aSyn 5UTR act -97.1
COc1ccc(-c2cc3cc(OC)c(OC)cc3cn2)cc1OC	aSyn 5UTR act -140.2
[O-]/[N+](=C\c1ccncc1)c1ccc(Br)cc1	aSyn 5UTR act -225
O=c1[nH]c(/C=C/c2ccccn2)nc2ccccc12	aSyn 5UTR act -176
CC(=O)Nc1cc(-c2ccc(Cl)cc2)[nH]n1	aSyn 5UTR act -141.4

From PubChem BioAssay
